# In the library only some 8% were active in any assay of this set; here they are far more common.
# Lassa entry inh: Lassa virus entry inhibition. Potency, µM (doses to about 37.9 µM), for inactives: at the highest dose activity change, negative = inhibition, actives largely listed as inhibitors. AID 540256. Lassa virus pseudotype entry inhibition, cell reporter. actives 1.2% (n = 300,000); calls by dose curve; tested in HEK293 cells; also: potency is read from the fitted curve at half-maximal effect; % is scaled to controls: 0 for no effect and ±100 for the full control effect; nearly all actives have a fitted effect of over 50% in size
# SARS PLP yeast: blocks SARS-CoV papain-like protease in a yeast assay; S. cerevisiae expressing SARS-CoV PLpro, growth rescue; actives 0.19% (n = 330,000); Potency, µM (doses to about 32.9 µM), for the others: at the top dose activity, positive = growth rescue, hits mostly activators; calls by dose curve; also: potency is read from the fitted curve at half-maximal effect; 0% is about no effect; nearly all actives have a fitted effect of over 55% in size
# HCMV inh: inhibitors of human cytomegalovirus | HFF cells, HCMV-luciferase reporter, 72 h; active compounds read low | actives 4.5% (n = 410,000) | activity change, negative = inhibition, % at 57.5 µM | AID 1259415; in the data active = activity change below about -60%; inconclusive = no clear call, values can overlap the other calls; inactive = above about -39%; also: % is scaled to controls: 0 for no effect and ±100 for the full control effect
#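 Human foreskin fibroblasts infected with luciferase-reporter HCMV at MOI 1 PFU/cell, compounds at two doses. Luciferase measured 72 h post infection; normalized to buffer-only basal and Salinomycin (10uM) controls.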
# Marburg entry inh: inhibitors of Marburg virus binding or cell entry; Marburg virus pseudotyped entry inhibition, cell reporter; Potency, µM (highest dose often 37.8 µM), without a hit: at the top dose activity change, negative = inhibition, usual class: inhibitors; actives 1.8% (n = 300,000); AID 540276; calls by dose curve; tested in HEK293 cells; also: potency is read from the fitted curve at half-maximal effect; % is scaled to controls: 0 for no effect and ±100 for the full control effect
# HCV inh: blocks hepatitis C virus. Huh7.5.1 HCVcc-Cre infection, luciferase reporter, 44 h. Potency, µM (series often up to 41.8 µM), inactives show top-dose activity change, negative = inhibition, actives largely listed as inhibitors. actives 3.4% (n = 340,000). AID 651820; active = well fitted inhibition curve with a large enough effect; inconclusive = small, poorly fitted or top-dose-only effect, or another doubt; inactive = no such curve, though single readings can be large or run the other way; also: potency is read from the fitted curve at half-maximal effect; % is scaled to controls: 0 for no effect and ±100 for the full control effect
#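 Compounds are dispensed onto cells plated 4 h earlier at 1,000 per well, with HCVcc-Cre virus (about 0.5 moi) added next. Following 44 h of culture, luminescent signal is measured for 15 sec after 15 min with substrate at room temperature.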
# FMDV inh: blocks foot and mouth disease virus. FMDV antiviral cell-based qHTS. Potency, µM (highest dose often 57.9 µM), without a hit: at the top dose activity change, negative = inhibition, actives largely listed as inhibitors. actives 1.2% (n = 410,000); calls by dose curve; tested in HEK293T cells; also: read-out not given here; potency is read from the fitted curve at half-maximal effect; % is scaled to controls: 0 for no effect and ±100 for the full control effect; nearly all actives have a fitted effect of over 45% in size
# Active calls of the source: *; u = inconclusive; x = no result given; [ ] = remark or other dose.
SMILES,Lassa entry inh,SARS PLP yeast,HCMV inh,Marburg entry inh,HCV inh,FMDV inh
Clc1ccc(Cn2ncc3c(N4CCCCC4)ncnc32)cc1,-17.3%,-4.6%,-15.5,-21.4%[46.1 µM],u,u
Cc1ccc2c(c1)c(C)c(C)n2CC(O)Cn1nnc2ccccc21 (stereo unspecified),u,-33.1%,-14.5,20.6µM*,u,-56.0%
CCc1cccc(-n2nnc(-c3nsc(NC(=O)c4cccs4)n3)c2C)c1,u,x,129.1,x,x,23.0%
COc1ccc(Nc2cc(C(=O)NCCCN(C)C3CCCCC3)c3ccccc3n2)cc1,u,x,-106.8*,10µM*,x,0.0%
Cc1ccc2c(c1)-c1onc(C(=O)N3CCN(c4cc(C)ccc4C)CC3)c1CO2,-1.4%[46.1 µM],x,8.2,x,x,-22.4%
CCOC(=S)SCC(=O)N1CCc2ccccc2C1C1C(=O)CCCC1=O (stereo unspecified),x,-3.0%,13.1,x,4.6%,-2.3%
Cc1cccc(-c2nc(CN3CCCC(C(=O)NC4CCCCC4)C3)c(C)o2)c1 (stereo unspecified),-17.5%,4.5%,-21.4,u,31.6µM*,u
O=C(O)c1cc(O)c2c(c1)[C@H]([C@H]1c3cc(C(=O)O)cc(O)c3C(=O)c3c(O[C@@H]4O[C@H](CO)[C@@H](O)[C@H](O)[C@H]4O)cccc31)c1cccc(O[C@@H]3O[C@H](CO)[C@@H](O)[C@H](O)[C@H]3O)c1C2=O,x,x,x,x,x,-24.2%
COC(=O)[C@H]1[C@H](CO)[C@H]2Cn3c(ccc(Br)c3=O)[C@@H]1N2S(=O)(=O)c1cn(C)cn1,x,x,-10.0,x,x,x
CN(Cc1ccccc1)c1ccc(-c2nc(-c3ccncc3)no2)cc1[N+](=O)[O-],13.8%[46.1 µM],x,-15.8,1.0%[46.1 µM],x,0.0%
CCCC(=O)Nc1ccc(C(=O)Nc2cccc(OC)c2)cc1,-0.4%,-15.7%,-73.6*,13.1%,-21.7%,45.7%
O=C(NC[C@@H]1CCCO1)c1cccc2c1C(=O)c1ccc(N3CCOCC3)cc1S2(=O)=O,x,0.5%,-2.7,x,18.9%,-20.6%
Brc1ccc(Oc2ccc(Br)cc2Br)c(Br)c1,x,-7.3%,49.2,-3.3%,-7.9%,4.1%
COc1cc(-c2nc3ccc(N4CCN(C)CC4)cc3[nH]2)cc(OC)c1OC,u,0.2%,90.8,u,7.94µM*,-1.3%
COc1ccccc1-c1nc(SCC(=O)N(C)c2ccccc2)c2c(=O)n(C)c(=O)n(C)c2n1,-5.4%,-0.3%,9.3,0.4%[46.1 µM],6.31µM*,-26.0%
CCCCCCN(CCCCCC)C(=O)Cc1c(-c2ccc(F)cc2)[nH]c2ccccc12,9.2µM*,x,-5.1,9.2µM*,u,-19.5%
COc1cc(CN(C)CCc2ccccc2)ccc1OCc1ccccc1,-27.6%,-0.2%,-31.7,18.3µM*,3.55µM*,-20.5%
Cc1ccc(S(=O)(=O)n2cc(-c3ccccc3)c3ccccc32)cc1,x,-0.3%,-70.9*,x,u,14.0%
Cc1[nH]nc(-c2ccc(OCc3cnn(-c4ccccc4)c3)c(C)c2O)c1Oc1ccccc1,u,-2.1%,31.5,-31.3%,-28.9%,u
Nc1nc(Nc2cccc(Cl)c2)nc(NCc2ccco2)c1[N+](=O)[O-],u,-3.7%,40.1,5.62µM*,u,u
Cc1ccc(NC(=O)CSc2nc3c(oc4ccccc43)c(=O)n2-c2ccc(F)cc2)c(C)c1,x,x,5.8,-29.0%[46.1 µM],x,0.0%
CCN(CC)c1ccc(C=C2C(=O)N(C)C(=S)N(C)C2=O)o1,-5.2%,-5.7%,1.2,u,3.5%,-3.0%
Cc1ccc(NC2=CC(=O)C(=O)c3ccccc32)cc1,u,-54.3%,-103.9*,u,10µM*,-39.3%
CCOc1cc(NC(=O)Nc2ccc(F)cc2)c(OCC)cc1NC(=O)CC,x,-5.1%,29.2,x,u,-8.0%
C/C(=N\Nc1ccc(F)cc1F)c1ccc(Br)s1,4.7%[46.1 µM],-1.5%,-70.4*,0.8%[46.1 µM],u,5.7%
SMILES,Lassa entry inh,SARS PLP yeast,HCMV inh,Marburg entry inh,HCV inh,FMDV inh
CC(C)c1nnc(NC(=O)CC(C)c2ccccc2)s1 (stereo unspecified),-6.3%,-0.5%,5.6,-16.9%,5.3%,27.6%
CCOC(=O)c1c(C)[nH]c(C)c1S(=O)(=O)N1CCCC(C(=O)NCc2cccc(OC)c2)C1 (stereo unspecified),4.1%[46.1 µM],x,-0.9,x,x,24.1%
Cc1ccc(NC(=O)c2ccc(=O)n(CC(=O)Nc3cc(C)cc(C)c3)n2)cc1,u,x,46.6,x,x,-2.0%
NCCCn1c(C(=O)c2ccc(Cl)cc2)c2ccc([N+](=O)[O-])cc2[n+]1[O-],x,3.0%,-4.2,x,10µM*,-8.6%
O=C1NC(=O)N(Cc2ccco2)C(=O)/C1=C/c1ccc(-c2cccc([N+](=O)[O-])c2)o1,0.3%,-13.9%,x,-12.4%,5.6%,31.6µM*
Cc1ccc(-c2nnc(SCC(=O)N(C)C)nc2-c2ccc(C)cc2)cc1,-13.3%[46.1 µM],-2.5%,-60.1*,u,-13.4%,26.6%
CN1CCN2c3ccccc3CC(C#N)(C#N)C2C1 (stereo unspecified),x,x,-6.4,x,x,4.9%
O=C(NC(=S)N1CCCC(C(F)(F)F)C1)c1ccc(F)cc1 (stereo unspecified),-13.8%[46.1 µM],6.4%,-66.1*,5.1%[46.1 µM],8.7%,3.3%
Cc1ccc(OCCCCN(C)Cc2ccccc2)c(Br)c1,u,-23.4%,44.0,u,u,u
NC(=O)c1ccccc1NC(=O)NC1CCCCC1,-7.7%,3.1%,-2.5,3.5%,13.4%,4.5%
CN(C)CCOc1ccc(C(C)(C)c2ccccc2)cc1,-12.9%,-0.1%,-26.5,u,7.7%,-2.0%
CC(C)c1ccc2c(c1)CCC1C(C)(CN)CCCC21C (stereo unspecified),u,-1.4%,-27.3,10µM*,u,u
Cc1ccc(S(=O)(=O)N(CC(=O)N/N=C/c2ccco2)c2cc(Cl)cc(Cl)c2)cc1,u,-4.6%,u,15.8µM*,-15.0%,1.9%
N[C@@H](Cc1cnc[nH]1)C(=O)Nc1ccc2ccccc2c1,x,x,-25.3,x,21.1%,-14.0%
CC1(C2CCC3(C)OC3C2)CO1 (stereo unspecified),x,x,4.4,x,10.6%,-23.1%
Oc1ccc(-c2csc(-c3cccnc3)n2)cc1O,u,-2.2%,94.5,u,-17.3%,25.9%
C=C1C(=O)O[C@H]2C1CC[C@@](C)(O)C13C=CC(C)(C21)C1(C3)C(=O)O[C@@H]2C3C(C)=CCC3[C@](C)(O)C[C@H](OC(C)=O)C21 (stereo partly specified),u,0.9%,-90.3*,-44.7%,0.8%,-24.4%
Cc1ccc(-c2nc(CS(=O)(=O)CC(=O)NC(C)CCc3ccccc3)c(C)o2)cc1 (stereo unspecified),-2.8%[46.1 µM],x,-33.6,u,x,-3.5%
CCOc1ccc(OCc2cccc(C(=O)O)c2)cc1,u,1.1%,1.0,u,0.1%,0.891µM*
Cn1nc(C(=O)Nc2cc(Cl)ccc2N2CCCC2)c2ccccc2c1=O,u,-0.2%,-13.9,u,u,-9.1%
